Test results from PubChem BioAssay AID1645850 (National Center for Advancing Translational Sciences (NCATS), 2021).
Results filed as inconclusive are left out. Active and inactive are the calls of the source. The call rests on the fitted dose curve; in most records, active means well fitted curve in the direction sought with a large enough effect in the repeat runs; inconclusive means weak or mixed curves, or another doubt; inactive means no such curve, though single readings can be large or run the other way.

Experiment: Comparison of Janus kinase inhibitors to block the type I interferon pathway in human skeletal muscle cells: CTG Counterscreen
Details: human skeletal muscle cells viability, CellTiter-Glo ATP luminescence; series mostly up to 45.9 µM
Excerpt: Assay Submitter (PI): Travis B. Kinder Ph.D.
National Center for Advancing Translational Sciences (NCATS)
The family of Janus kinases (JAK1, JAK2, JAK3, TYK2) mediate signal transduction from cytokine receptors through phosphorylation and activation of intracellular signaling pathways and transcription factors. Small molecule antagonists of JAKs (jakinibs) have been developed with varying selectivity for the use in malignancies and immune regulation. […] We have assayed a library of 48 jakinibs for their ability to inhibit the JAK1/TYK2-dependent type I interferon (IFN) - major histocompatibility complex (MHC) class I pathway in human skeletal muscle cells genome-engineered to fuse a pro-luminescent HiBiT peptide to endogenous MHC class I.
The assay utilized CRISPR/Cas9 genome-engineered immortalized human myoblasts, C25cl48, where a pro-luminescent reporter HiBit was fused to the C-terminus of endogenous MHC class I allele HLA-B*08:01 (HLA-B HiBit myoblasts) (Kinder et al., 2020). […] After 24 hrs of treatment, cells were assayed by CellTiter-Glo Luminescent Cell Viability Assay (Promega) and luminescence measured by a ViewLux 1430 Ultra HTS (Perkin Elmer). […]
7; Detector; 5 sec; Measure luminescence with ViewLux 1430 Ultra HTS (Perkin Elmer). […]

Row | Structure (SMILES) | outcome
1 | CC(C)(O)/C=C\C(=O)[C@](C)(O)[C@H]1[C@H](O)C[C@]2(C)[C@@H]3CC=C4[C@@H](C=C(O)C(=O)C4(C)C)[C@]3(C)C(=O)C[C@@]12C | inactive
2 | CC1CCCCCC(=O)c2c(O)cc(O)cc2CC(=O)O1 (configuration not stated) | inactive
